A selection: hits, their analogues and other compounds. The true share with any hit is near 2.2%.
FBPA Giardia inh – qHTS Assay for Inhibitors of Fructose-1,6-bisphosphate Aldolase from Giardia Lamblia; AID 2451, 2010; purified Giardia FBPA; 290,000 tested, 0.71% active; Potency, µM (highest dose often 59.6 µM), for the others: top-dose activity, negative = inhibition, hits mostly inhibitors; active = well fitted inhibition curve with a large enough effect; inconclusive = small, poorly fitted or top-dose-only effect, or effect the other way; note: nearly all actives have a fitted effect of over 55% in size
Target sequence (A8B2U2 whole entry, looked up): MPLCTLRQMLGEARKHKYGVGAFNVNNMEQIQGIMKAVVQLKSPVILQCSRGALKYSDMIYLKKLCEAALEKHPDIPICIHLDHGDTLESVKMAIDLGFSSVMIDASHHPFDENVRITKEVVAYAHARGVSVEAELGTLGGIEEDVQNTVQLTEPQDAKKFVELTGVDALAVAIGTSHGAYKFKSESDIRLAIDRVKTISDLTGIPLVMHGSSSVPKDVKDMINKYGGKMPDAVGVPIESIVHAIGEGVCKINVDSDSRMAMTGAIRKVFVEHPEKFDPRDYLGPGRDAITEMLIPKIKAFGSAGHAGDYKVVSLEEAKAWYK
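40 nM FBPA preincubated 10 min at RT with compound (up to 57.5 uM final), then substrate plus GAPDH/TPI/NAD/arsenate coupling and diaphorase/resazurin added. Fluorescence read after 20 min at RT, 525/598 nm.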
Vaccinia Venus – qHTS for Stage-Specific Inhibitors of Vaccinia Orthopoxvirus: Venus Reporter Primary qHTS; Vaccinia virus Venus reporter expression, fluorescence; Potency, µM (doses to about 36.5 µM), for inactives: top-dose activity change, negative = inhibition, actives largely listed as inhibitors; AID 720580, 2013; 330,000 tested, 0.46% active; calls by dose curve; tested in A549 cells; note: nearly all actives have a fitted effect of over 30% in size
FMDV inh – High Throughput Screening for Foot and Mouth Disease Virus Antivirals | 410,000 tested, 1.2% active | AID 1159524, 2015 | FMDV antiviral cell-based qHTS | Potency, µM (top dose mostly 57.9 µM), inactives show top-dose activity change, negative = inhibition, usual class: inhibitors; calls by dose curve; tested in HEK293T cells; note: read-out not given here; nearly all actives have a fitted effect of over 45% in size
VACV mCherry inh – qHTS for Stage-Specific Inhibitors of Vaccinia Orthopoxvirus: mCherry Reporter Primary qHTS. Vaccinia virus mCherry reporter infection, fluorescence. Potency, µM (titrated, usually from 36.5 µM), for inactives: at the top dose activity change, negative = inhibition, hits mostly inhibitors. 310,000 tested, 0.63% active. AID 720579, 2013; calls by dose curve; tested in A549 cells; note: nearly all actives have a fitted effect of over 35% in size
The depositor's hits bear a star; [ ] = dose if it differs, or a comment. % is set by controls: 0 for no effect and ±100 for the full control effect; potency is the fitted concentration of half-maximal effect.

How did Cc1nc2ccccn2c1C(=O)/C=C/c1cccc([N+](=O)[O-])c1 do in these assays?
FBPA Giardia inh: 3%; FMDV inh: 6.3µM*

What do the screens show for `O=C1c2cccc3c([N+](=O)[O-])ccc(c23)C(=O)N1c1ccc(Cl)cn1`?
FBPA Giardia inh: -22%; Vaccinia Venus: 36%; FMDV inh: 25µM*; VACV mCherry inh: -10%

What do the screens show for `COc1cc2nc(N3CCCN(C)CC3)nc(NC3CCNCC3)c2cc1OC`?
Vaccinia Venus: -13%; VACV mCherry inh: -3%

Results for CS(=O)(=O)c1ccc(C(=O)NCCN2C(=O)S/C(=C\c3cccnc3)C2=O)cc1[N+](=O)[O-] ?
FBPA Giardia inh: -9%; FMDV inh: 28µM*

How did COc1cccc(CN2C(=O)[C@H]3Cc4c([nH]c5ccccc45)C(C)(C)N3C2=O)c1 do in these assays?
FMDV inh: 35µM*

How did COc1cc(Cl)c(CN2CCOc3ccc(CN4CCCCC4CO)cc3C2)cc1OC (configuration not stated) do in these assays?
Vaccinia Venus: -6%; FMDV inh: -4%; VACV mCherry inh: -12%

Results for S=c1[nH]nc(-c2ccccn2)n1/N=C/c1ccccc1 ?
FBPA Giardia inh: -26%; Vaccinia Venus: -11%; FMDV inh: -7%; VACV mCherry inh: -10%

Results for Nc1ncc(Br)cc1N=Cc1ccccc1 ?
FBPA Giardia inh: 1.1µM*; Vaccinia Venus: -2%; FMDV inh: 46%; VACV mCherry inh: -18%

Results for O=C(CCl)Nc1cc(-c2ccccc2)nn1-c1ccccc1 ?
FBPA Giardia inh: 0%; FMDV inh: -67%

What do the screens show for `CN1C2CCC1/C(=C/c1ccccn1)C(=O)/C2=C\c1ccccn1`?
FBPA Giardia inh: -10%; Vaccinia Venus: 6.3µM*; FMDV inh: 4µM*; VACV mCherry inh: 2.5µM*

Results for O=C(NC1CCCCCCC1)C1CCN(c2nc3ccccc3o2)CC1 ?
FBPA Giardia inh: 14%; FMDV inh: 14µM*

How did O=C(CN(CC1CCCO1)C(=O)CNS(=O)(=O)c1ccccc1)NCc1ccco1 (configuration not stated) do in these assays?
FBPA Giardia inh: 12%; Vaccinia Venus: 0%; FMDV inh: 3%; VACV mCherry inh: 1%

How did Cc1nn(-c2ccc3ccccc3c2)c(=O)c2ccccc12 do in these assays?
FBPA Giardia inh: -3%; Vaccinia Venus: -18%; FMDV inh: 50%; VACV mCherry inh: 1%

What do the screens show for `CCC1CCCCN1S(=O)(=O)c1ccc(C(=O)Nc2nnc(-c3ccccc3Cl)o2)cc1` (configuration not stated)?
FBPA Giardia inh: inconclusive; Vaccinia Venus: -26%; FMDV inh: -3%; VACV mCherry inh: inconclusive

Results for NC(=S)N/N=C1\CCOc2ccc(F)cc21 ?
FBPA Giardia inh: inconclusive; Vaccinia Venus: 0.89µM*; FMDV inh: -16%; VACV mCherry inh: 1.8µM*

How did Cc1nc2cc(NC(=O)[C@@H]3C[C@@H](Sc4ccccn4)CN3Cc3ccc(F)cc3F)ccc2s1 do in these assays?
Vaccinia Venus: 0%; FMDV inh: -5%; VACV mCherry inh: -15%

How did Cc1ccc(Sc2ncnc3onc(C)c23)cc1 do in these assays?
FBPA Giardia inh: 7%; Vaccinia Venus: -14%; FMDV inh: 18µM*; VACV mCherry inh: -12%

How did C=CS(=O)(=O)c1sc(Cl)c(N2CCOCC2)c1[N+](=O)[O-] do in these assays?
FBPA Giardia inh: -3%; Vaccinia Venus: inconclusive; FMDV inh: 25µM*; VACV mCherry inh: inconclusive

What do the screens show for `CC(C)Cc1cc(C(=O)NCc2ccc(Cl)cc2)no1`?
Vaccinia Venus: 2%; FMDV inh: 36%; VACV mCherry inh: -10%

How did Cc1ccc2[nH]c(=O)c(CN(CCCO)Cc3nnnn3Cc3ccccc3)cc2c1 do in these assays?
Vaccinia Venus: -23%; VACV mCherry inh: -4%

Results for CCCCCc1c(-c2ccc(F)cc2)ncn1CCc1ccccc1OC ?
Vaccinia Venus: -27%; FMDV inh: inconclusive; VACV mCherry inh: inconclusive

How did COc1cccc(C(=O)NC(c2ccc(Cl)cc2)c2cc(Cl)c3cccnc3c2O)c1 (configuration not stated) do in these assays?
Vaccinia Venus: inconclusive; FMDV inh: -12%; VACV mCherry inh: 10µM*

How did O=C1C=CC2(O[C@H](c3ccccc3)[C@@H](c3ccccc3)O2)[C@H](Sc2ccccc2O)C1 do in these assays?
Vaccinia Venus: inconclusive; FMDV inh: 7.9µM*; VACV mCherry inh: 10µM*

How did COC(=O)CCC(=O)OC1(C)C(=O)C2=CN(CC(C)C)C(c3ccc(OC)cc3)=CC2=C(Br)C1=O (configuration not stated) do in these assays?
FBPA Giardia inh: 1µM*

How did N/C(=N\OC(=O)c1ccc(Cl)cc1Cl)c1ccccn1 do in these assays?
FBPA Giardia inh: -2%; FMDV inh: -54%

What do the screens show for `CC(C)C[C@@H](CO)N(Cc1ccccc1)S(=O)(=O)N(Cc1ccccc1)[C@H](CO)CC(C)C`?
Vaccinia Venus: inconclusive; FMDV inh: inconclusive; VACV mCherry inh: -27%

What do the screens show for `Cc1ccc2c(c1)CN(CCNC(=O)c1cc3ccccc3oc1=O)CC(C)O2` (configuration not stated)?
Vaccinia Venus: 1%; FMDV inh: 0%; VACV mCherry inh: -7%

Results for CCc1c(C#N)c(SCCC(=O)Nc2ccc(F)cc2)nc2c1C(=O)CC(C)(C)C2 ?
FBPA Giardia inh: 2%; Vaccinia Venus: inconclusive; FMDV inh: 28µM*

What do the screens show for `CNC1CCC(c2ccc(Cl)c(Cl)c2)c2ccccc21` (configuration not stated)?
FBPA Giardia inh: -4%; FMDV inh: -15%

Results for Cc1cc(C)nc(NS(=O)(=O)c2ccc(NC(=S)NC(=O)C3CCCC3)cc2)n1 ?
FBPA Giardia inh: 4%; Vaccinia Venus: 10µM*; FMDV inh: 125%; VACV mCherry inh: inconclusive

What do the screens show for `CCN(CC)S(=O)(=O)c1ccc(C)c(NC(=O)CSc2nnnn2C)c1`?
Vaccinia Venus: -16%; FMDV inh: -13%; VACV mCherry inh: -16%

What do the screens show for `O=S(=O)(Cc1ccccc1)c1cnc2ccccc2n1`?
FBPA Giardia inh: -7%; Vaccinia Venus: -12%; FMDV inh: 11µM*

What do the screens show for `COC(=O)c1ccccc1NC(=O)c1nc(S(=O)(=O)Cc2ccccc2)ncc1Cl`?
FMDV inh: 32µM*

What do the screens show for `CCOC(=O)[C@]12Cc3cc(Cl)ccc3[C@H]1N(C1CCCCC1)C(=O)c1ccccc12`?
Vaccinia Venus: inconclusive; FMDV inh: 4.5µM*; VACV mCherry inh: inconclusive

What do the screens show for `CNC[C@H](O)c1ccc(O)c(O)c1`?
FBPA Giardia inh: 18µM*; Vaccinia Venus: -12%; FMDV inh: -4%; VACV mCherry inh: -6%

Results for COc1cccc(N2CCN(C(=O)c3ccc4c(=O)n(CCc5ccccc5)c(=O)[nH]c4c3)CC2)c1 ?
Vaccinia Venus: -14%; FMDV inh: 20µM*; VACV mCherry inh: -26%

Results for COc1ccc(-c2nc3c(c4c2C[C@H](c2ccccc2)OC4)CN(C(=O)c2cc(I)ccc2F)CC3)c(C)c1 ?
FBPA Giardia inh: 7%[12.9 µM]
